High-throughput results: PubChem, several laboratories
Rows were chosen to be rich in hits. Some 1% of all compounds tested hit in one or more screens of this group.
sEH inhibitor = blocks human soluble epoxide hydrolase activity; P34913; recombinant human sEH enzymatic activity assay; inhibition, % at 2 µM; hit rate 0.34% among 91,000; in the data active = inhibition above about 80%
EphB4 ephrin blk = antagonists of human EphB4-ephrin-B2 interaction. EphB4 LBD / TNYL-RAW-Alexa532 peptide, fluorescence polarization. inhibition, % at 7 µM. AID 720. hit rate 0.15% among 97,000;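 active = inhibition above the screen-wide mean inhibition plus 3 SD, cut at about 15% in these data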;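 note: 0% = DMSO wells and 100% = excess unlabeled TNYL-RAW peptide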
PLK1 kinase inh = PLK1 (human) kinase inhibition; P53350; AID 619; inhibition, % at 10 µM; hit rate 0.53% among 97,000; recombinant PLK1 kinase, TR-FRET peptide phosphorylation;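 active = inhibition of 50% or more in the single-concentration screen; inactive = inhibition below 50%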;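 note: 0% = DMSO max control and 100% = H-89 dihydrochloride min control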
Plk1 PBD FP = blocks phosphopeptide binding to human Plk1 polo box domain | P53350 | Plk1 PBD phosphopeptide binding, fluorescence polarization | inhibition, %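 (tested at about 20 µM)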 | hit rate 0.13% among 97,000 | AID 693; in the data active = inhibition above about 34%, passing the limit was not always enough
sEH act = activators of human soluble epoxide hydrolase; P34913; hit rate 0.04% among 91,000; activation, % at 2 µM; purified human sEH enzymatic activity, activator screen; in the data active = activation above about 37%
PLK1 inh conf = confirmation of human PLK1 kinase inhibitors. inhibition, % at 10 µM. recombinant PLK1 kinase, TR-FRET peptide phosphorylation. hit rate 20% among 210. shares compounds with PLK1 kinase inh;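 active = inhibition at or above 50% in each of two repeat confirmation tests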;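 note: 0% = DMSO max control and 100% = H-89 kinase-blocked min control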
TR-FRET interf = Plk1 assay compound interference counter-screen hit. shares compounds with PLK1 kinase inh. Plk1 TR-FRET assay interference, compound added post-reaction. inhibition (interference), % at 10 µM. 210 tested, under 10 active;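 active = both duplicate runs show 50% or greater inhibition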;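 note: 0% = DMSO max control and 100% = H-89 min control inhibited reaction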
* = called active by the depositor; / = no result given.

SMILES	sEH inhibitor	EphB4 ephrin blk	PLK1 kinase inh	Plk1 PBD FP	sEH act	PLK1 inh conf	TR-FRET interf
N#C/C(=N\Nc1c(Cl)cccc1Cl)C(=O)NN	6	-3	79*	2	-3	77*	-58
O=c1cc(-c2ccccc2F)oc2ccccc12	-7	6	-10	-11	10	/	/
CCOC(=O)N1CCN(C(=O)CN(Cc2ccc(Cl)cc2)S(=O)(=O)c2ccc(C)cc2)CC1	-18	-1	-11	-35	14	/	/
Cc1nn(Cc2ccc(Cl)cc2Cl)c(C)c1NC(=O)NC12CC3CC(CC(C3)C1)C2	78	7	-3	10	-78	/	/
O=[N+]([O-])c1ccc2nc(/C=C/c3ccc(Cl)cc3)[nH]c2c1	20	4	-8	-26	-19	/	/
CCn1c(CSc2nc3ccccc3[nH]2)nc2cc(C(=O)O)ccc21	-17	4	3	-24	15	/	/
C=CCNC(=O)Nc1ccc2oc(C)nc2c1	3	4	-7	-5	-5	/	/
O=C(Nc1ccc(N2CCN(C(=O)c3ccco3)CC2)c(Cl)c1)c1cccs1	35	-1	-8	-4	-31	/	/
c1coc(-c2nc(-c3ccco3)c(-c3ccco3)nc2-c2ccco2)c1	/	19*	93*	-14	/	-3	-53
CCOC(=O)c1ccc(NC(=S)NCCCN2CCCCC2)cc1	7	2	113*	-17	-3	-3	-49
CCCC(=O)N1CCCC(c2nc(-c3cccs3)no2)C1 (stereo unspecified)	4	2	5	-28	-2	/	/
Cc1ccc2[nH]c(C(=O)O)c(-c3ccccc3)c2c1	8	5	-2	-11	-8	/	/
CC(=O)N1CCN(c2ccc(NCc3ccc(C)s3)cc2)CC1	/	1	77*	-9	/	-1	-59
COc1cccc(Nc2ncnc3nc[nH]c23)c1	3	0	84*	16	-1	70*	-45
Cc1ccccc1NC(=S)NNC(=O)c1csc2c1CCC(C)C2 (stereo unspecified)	6	-1	-10	11	-4	/	/
Nc1nc(SCc2c(F)cccc2Cl)[nH]c(=O)c1-c1ccccc1	2	-2	-7	10	2	/	/
CC(C)OC(=O)C1C2C=CC3(CN(C(C)c4ccc(Br)cc4)C(=O)C13)O2 (stereo unspecified)	/	1	74*	-11	/	-12	-46
Cc1ccc(C(=O)C(OC(=O)CNS(=O)(=O)c2ccccc2)c2ccccc2)cc1 (stereo unspecified)	-12	6	-10	16	11	/	/
O=c1[nH]cnc2sc(-c3ccccc3)cc12	12	1	78*	-23	-12	68*	-44
O=C(COC(=O)c1cc[n+]([O-])cc1)NCC12CC3CC(CC(C3)C1)C2	8	2	6	-11	-7	/	/
N#Cc1c(-c2ccco2)cc(-c2ccccn2)nc1N	22	-2	-1	36	-19	/	/
Cc1cccc(-n2ncc3c(NCCc4ccc(S(N)(=O)=O)cc4)ncnc32)c1	/	-5	71*	-5	/	-16	-56
O=C(c1ccco1)N1CCN=C1SCc1ccccc1F	/	-5	78*	14	/	-9	-59
O=C(CSCc1cccc(Cl)c1)N1CCN(Cc2ccc3c(c2)OCO3)CC1	17	-11	5	9	-18	/	/
COCCn1c(CN2CCN(c3cccc(Cl)c3)CC2)nc2c1c(=O)n(C)c(=O)n2C	-4	-5	-6	28	6	/	/
SMILES	sEH inhibitor	EphB4 ephrin blk	PLK1 kinase inh	Plk1 PBD FP	sEH act	PLK1 inh conf	TR-FRET interf
COc1ccc(OC)c(CNCCNC(=O)c2ccco2)c1	-8	4	-11	20	9	/	/
CCN(CC)CCN(C(=O)Cn1nnc(-c2ccc(OC)c(OC)c2)n1)C(C(=O)NC1CCCC1)c1ccc(F)cc1 (stereo unspecified)	-13	4	-15	3	11	/	/
CC1CCN(c2ncnc3c2cnn3-c2ccccc2)CC1	/	4	75*	-50	/	-4	-54
CCCCc1nc2n[nH]c(N)c2c2c1CSC(C)(C)C2	18	-2	70*	-5	-18	36	-46
CCOCCn1c(CN(Cc2ccccc2)Cc2ccccc2)nc2c1c(=O)n(C)c(=O)n2C	/	-5	72*	20	/	-5	-54
Cc1ccc(Nc2ncnc3nc[nH]c23)cc1Cl	-1	2	76*	-6	-1	36	-56
C=CCNc1nc(N)c(C(=O)c2ccc3c(c2)OCO3)s1	-5	-8	75*	12	8	74*	-45
O=C(c1ccco1)N1CCN=C1SCc1cccnc1	-6	6	-9	16	10	/	/
CC(=O)COc1ncn(-c2ccccc2)n1	-10	-4	-18	13	11	/	/
